Screening data (PubChem BioAssay)
AGP1-GFP MLPCN: modulators of TOR pathway AGP1-GFP in S. cerevisiae | S. cerevisiae AGP1-GFP multiplex flow cytometry, 3 h; GFP as percent of DMSO wells | GFP response vs DMSO, % at 10 µM | hit rate 0.02% among 320,000 | AID 2066;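 active = GFP response relative to DMSO above a set limit, near screen average plus 3 SD, cut at about 150% in these data; inconclusive = fewer than 70 cells counted for the yeast strain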;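 note: median GFP channel fluorescence of the gated AGP1 strain per well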
CIT2 TOR yeast: alters CIT2-GFP fluorescence in TOR pathway yeast screen; GFP response vs DMSO, % at 10 µM; S. cerevisiae CIT2-GFP strain, flow cytometry, 3 h; 100 means same as DMSO wells; hit rate 0.065% among 320,000; AID 2029;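 active = GFP response relative to DMSO above a set limit, near the screen mean plus 3 SD, cut at about 150% in these data; inconclusive = Fewer than 70 cells measured for a yeast strain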;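 note: ratio of well median GFP fluorescence to mean of DMSO wells on the plate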
LAP4 TOR yeast: alters LAP4-GFP fluorescence in TOR pathway yeast screen | S. cerevisiae LAP4-GFP multiplex, flow cytometry GFP, 3 h; median GFP as percent of DMSO wells | GFP response vs DMSO, % at 10 µM | hit rate 0.34% among 320,000;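 active = GFP response vs DMSO above a set limit, about the screen mean plus 3 SD, cut at about 150% in these data; inconclusive = under 70 cell events counted for the yeast strain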
RPL19A-GFP yeast: alters RPL19A-GFP fluorescence in TOR pathway yeast screen; S. cerevisiae RPL19A-GFP strain, flow cytometry, 3 h; hits give low values; percent response vs DMSO, % at 10 µM; hit rate 0.3% among 330,000; AID 2025;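 active = percent response vs DMSO below 50%; inconclusive = fewer than 70 events counted for the yeast strain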;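 note: median channel GFP fluorescence of the barcoded RPL19A-GFP strain; ratio of sample median GFP to plate DMSO average so 100% = DMSO; lower means less RPL19A-GFP as with rapamycin TOR inhibition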
MEP2 TOR yeast: modulators of TOR pathway MEP2-GFP in S. cerevisiae; S. cerevisiae MEP2-GFP strain, flow cytometry GFP, 3 h; 100% = DMSO control level; GFP response vs DMSO, % at 10 µM; hit rate 0.51% among 330,000; AID 2016;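 active = GFP response versus DMSO above a set limit, roughly screen mean plus 3 SD, cut at about 180% in these data; inconclusive = fewer than 70 cells counted for a yeast strain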;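 note: median GFP fluorescence of the barcode-gated MEP2-GFP cells per well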
* marks the source's active call; other numbers are inactive results; [ ] = dose if it differs, or a comment. Hits are enriched below; roughly 0.93% of the tested compounds scored in any of these assays.

What do the screens show for `COc1cccc(N=Nc2ccc3cccnc3c2O)c1`?
AGP1-GFP MLPCN: 104.5; CIT2 TOR yeast: 146.1; LAP4 TOR yeast: 166.4*; RPL19A-GFP yeast: 98.7; MEP2 TOR yeast: 111.6

How did O=C(Nc1cccc(OCC(=O)N2CCOCC2)c1)c1cccc([N+](=O)[O-])c1 do in these assays?
AGP1-GFP MLPCN: 100.5; CIT2 TOR yeast: 94.3; LAP4 TOR yeast: 100.9; RPL19A-GFP yeast: 97.5; MEP2 TOR yeast: 94.0

Results for Cc1cccc(N2CC(C(=O)Nc3ccc(S(=O)(=O)N4CCOCC4)cc3)CC2=O)c1C (stereo unspecified) ?
AGP1-GFP MLPCN: 13.5; CIT2 TOR yeast: inconclusive; LAP4 TOR yeast: 87.1; RPL19A-GFP yeast: 62.7; MEP2 TOR yeast: 258.4*[may fluoresce violet]

What do the screens show for `O=C(CSc1ccsc1[N+](=O)[O-])NCc1ccccc1`?
AGP1-GFP MLPCN: 99.4; CIT2 TOR yeast: 93.3; LAP4 TOR yeast: 100.0; RPL19A-GFP yeast: 100.4; MEP2 TOR yeast: 94.9

What do the screens show for `O=C(CSc1nnc2c(n1)[nH]c1ccc(F)cc12)OCc1ccccc1`?
AGP1-GFP MLPCN: 96.8; CIT2 TOR yeast: 105.6; LAP4 TOR yeast: 92.2; RPL19A-GFP yeast: 98.5; MEP2 TOR yeast: 100.9

What do the screens show for `CC(C)[C@H](NC(=O)c1ccco1)C(=O)OCC(=O)Nc1cccc(F)c1`?
AGP1-GFP MLPCN: 99.0; CIT2 TOR yeast: 107.4; LAP4 TOR yeast: 100.7; RPL19A-GFP yeast: 98.2; MEP2 TOR yeast: 119.8

What do the screens show for `O=C(CC1N=C2c3ccccc3N=C(SCc3ccc(F)cc3)N2C1=O)NCc1ccco1` (stereo unspecified)?
AGP1-GFP MLPCN: inconclusive; CIT2 TOR yeast: inconclusive; LAP4 TOR yeast: 88.3; RPL19A-GFP yeast: 17.7*[may fluoresce violet]; MEP2 TOR yeast: 231.9*[may fluoresce violet]

How did CCOCCCN(C)C1CCN(C(=O)c2oc3ccccc3c2NC(=O)c2ccc(F)cc2)CC1 do in these assays?
AGP1-GFP MLPCN: inconclusive; CIT2 TOR yeast: inconclusive; LAP4 TOR yeast: 66.4; RPL19A-GFP yeast: 16.2*[may fluoresce violet]; MEP2 TOR yeast: 168.5

How did CCC1CCc2c(sc(NC(=O)c3ccco3)c2C(N)=O)C1 (stereo unspecified) do in these assays?
AGP1-GFP MLPCN: 94.1; CIT2 TOR yeast: 97.0; LAP4 TOR yeast: 95.8; RPL19A-GFP yeast: 93.8; MEP2 TOR yeast: 96.7

Results for CCn1c(CCC(=O)Nc2nc3c(s2)CCCC3)nc2cc(S(=O)(=O)N(C)C)ccc21 ?
AGP1-GFP MLPCN: inconclusive; CIT2 TOR yeast: inconclusive; LAP4 TOR yeast: 74.7; RPL19A-GFP yeast: 36.6*[may fluoresce violet]; MEP2 TOR yeast: 249.8*[may fluoresce violet]

How did O=C(OCc1cnc(Cl)s1)c1ccccc1Cl do in these assays?
AGP1-GFP MLPCN: 74.6; CIT2 TOR yeast: 84.3; LAP4 TOR yeast: 100.3; RPL19A-GFP yeast: 94.8; MEP2 TOR yeast: 96.9

How did CCN(CC(=O)Nc1ccc(NC(C)=O)cc1)C(=O)CN1C(=O)NC2(CCCC2)C1=O do in these assays?
AGP1-GFP MLPCN: 95.4; CIT2 TOR yeast: 88.4; LAP4 TOR yeast: 96.2; RPL19A-GFP yeast: 89.7; MEP2 TOR yeast: 93.1

What do the screens show for `Cc1ccc(C)c(N2CCN(C(=O)c3ccc(Cn4c(=O)[nH]c5ccccc5c4=O)cc3)CC2)c1`?
AGP1-GFP MLPCN: inconclusive; CIT2 TOR yeast: inconclusive; LAP4 TOR yeast: 85.8; RPL19A-GFP yeast: 53.3; MEP2 TOR yeast: 489.4*[may fluoresce violet]

How did CC(=O)n1cc(/C=N/NC(=O)c2ccccc2O)c2ccccc21 do in these assays?
AGP1-GFP MLPCN: 103.0; CIT2 TOR yeast: 101.2; LAP4 TOR yeast: 107.3; RPL19A-GFP yeast: 99.2; MEP2 TOR yeast: 107.0

What do the screens show for `CCC(=O)N1COC[C@@H]1Cc1ccccc1`?
AGP1-GFP MLPCN: inconclusive; CIT2 TOR yeast: inconclusive; LAP4 TOR yeast: 59.1; RPL19A-GFP yeast: 22.9*[may fluoresce violet]; MEP2 TOR yeast: 211.1*[may fluoresce violet]

Results for Nc1nc(-c2ccccc2)cn1/N=C/c1ccccc1 ?
AGP1-GFP MLPCN: 108.6; CIT2 TOR yeast: 100.4; LAP4 TOR yeast: 108.5; RPL19A-GFP yeast: 100.8; MEP2 TOR yeast: 98.8

Results for COc1ccc(NC(=O)Cc2ccsc2)c(OC)c1 ?
AGP1-GFP MLPCN: inconclusive; CIT2 TOR yeast: inconclusive; LAP4 TOR yeast: 80.8; RPL19A-GFP yeast: 46.4*[may fluoresce violet]; MEP2 TOR yeast: 342.7*[may fluoresce violet]

How did O=C(Nc1ccc(Cl)cc1)N1CCC(c2ccccc2)C1 (stereo unspecified) do in these assays?
AGP1-GFP MLPCN: 90.8; CIT2 TOR yeast: 82.4; LAP4 TOR yeast: 135.4; RPL19A-GFP yeast: 97.8; MEP2 TOR yeast: 92.3

How did Cc1ccc(-c2ccc(/C=N/NC(N)=S)o2)cc1 do in these assays?
AGP1-GFP MLPCN: 82.4; CIT2 TOR yeast: 85.1; LAP4 TOR yeast: 158.3*; RPL19A-GFP yeast: 82.1; MEP2 TOR yeast: 93.5

What do the screens show for `Cc1cc(=O)oc2c(CN3CCCC3)c(O)ccc12`?
AGP1-GFP MLPCN: inconclusive; CIT2 TOR yeast: inconclusive; LAP4 TOR yeast: 68.4; RPL19A-GFP yeast: 42.4*[may fluoresce violet]; MEP2 TOR yeast: 659.0*[may fluoresce violet]

How did O=C(NCCCSc1ccccc1)c1cc(Cl)ccc1O do in these assays?
AGP1-GFP MLPCN: 81.8; CIT2 TOR yeast: 108.3; LAP4 TOR yeast: 162.1*; RPL19A-GFP yeast: 110.1; MEP2 TOR yeast: 113.5

How did O=C(c1ccc([N+](=O)[O-])o1)N1CCN(c2nc3ccc(F)cc3s2)CC1 do in these assays?
AGP1-GFP MLPCN: 90.3; CIT2 TOR yeast: 78.3; LAP4 TOR yeast: 162.8*; RPL19A-GFP yeast: 93.0; MEP2 TOR yeast: 96.0

How did COc1ccccc1N1CCN(C2CCCN(Cc3cc(F)cc(F)c3)C2)CC1 (stereo unspecified) do in these assays?
AGP1-GFP MLPCN: 154.0*; CIT2 TOR yeast: 92.1; LAP4 TOR yeast: 87.8; RPL19A-GFP yeast: 94.0; MEP2 TOR yeast: 92.2

What do the screens show for `COc1cc(/C=C/C(=O)OCC(=O)Nc2ccc(Cl)cn2)ccc1O`?
AGP1-GFP MLPCN: 105.5; CIT2 TOR yeast: 94.9; LAP4 TOR yeast: 100.7; RPL19A-GFP yeast: 103.2; MEP2 TOR yeast: 104.5

How did CCN(CC)CCN1C(=O)/C(=C\c2ccc(Cl)c([N+](=O)[O-])c2)SC1=Nc1ccc(OC)cc1 do in these assays?
AGP1-GFP MLPCN: inconclusive; CIT2 TOR yeast: inconclusive; LAP4 TOR yeast: 77.5; RPL19A-GFP yeast: 53.2; MEP2 TOR yeast: 197.3*[may fluoresce violet]

Results for O=C(c1cc(F)ccc1F)N1CCC(N2CCC(C(=O)N3CCCC3)CC2)CC1 ?
AGP1-GFP MLPCN: 14.4; CIT2 TOR yeast: inconclusive; LAP4 TOR yeast: 84.1; RPL19A-GFP yeast: 37.0*[may fluoresce violet]; MEP2 TOR yeast: 114.8

How did COc1cc(C2CC(=O)Oc3c2c(=O)n(C)c2ccccc32)cc(OC)c1OC (stereo unspecified) do in these assays?
AGP1-GFP MLPCN: 100.9; CIT2 TOR yeast: 97.2; LAP4 TOR yeast: 89.7; RPL19A-GFP yeast: 106.0; MEP2 TOR yeast: 98.4

Results for CCNC(=O)C1CN(S(=O)(=O)c2ccccc2)CCN1S(=O)(=O)c1ccccc1 (stereo unspecified) ?
AGP1-GFP MLPCN: 105.9; CIT2 TOR yeast: 105.5; LAP4 TOR yeast: 96.5; RPL19A-GFP yeast: 100.7; MEP2 TOR yeast: 103.4

Results for O=[N+]([O-])c1cc2c(cc1/C=N/n1cnnc1)OCO2 ?
AGP1-GFP MLPCN: inconclusive; CIT2 TOR yeast: inconclusive; LAP4 TOR yeast: inconclusive; RPL19A-GFP yeast: 95.9; MEP2 TOR yeast: 103.2
